# Sampled rows, rich in hits. Any-hit rate of the full collection: about 2.2%.
# aSyn UTR inh: 5' untranslated region of α-synuclein, MLPCN primary screen | alpha-synuclein 5'UTR reporter, inhibitor activity | inhibition, % (tested at 7.5 µM) | 0.82% of 300,000 active; in the data active means inhibition above about 60%; inconclusive means no clear call, values can overlap the other calls;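 further: H4 neuroglioblastoma cells stably carrying SNCA 5'UTR luciferase fusion; 0% = DMSO wells and 100% = positive control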
# IEC-6 tox: kills IEC-6 intestinal cells in KLF5 counter-screen. IEC-6 cytotoxicity, luminescence viability. inhibition, % at 5 µM. 0.78% of 290,000 active. AID 1825;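 further: 0% = plate median of test compound wells and 100% = cytotoxic reference compound wells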
# Ba/F3 V617F tox: lowers viability of Ba/F3 cells expressing EpoR and JAK2V617F | ATP luminescence | inhibition, % at 5.6 µM | 1.1% of 220,000 active;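 active means inhibition above the campaign mean plus 3 SD over all tested compounds, cut at about 24% in these data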;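 further: cytokine-independent growth of Ba/F3 cells driven by EpoR plus mutant JAK2; 0% = DMSO-treated cells and 100% = JAK inhibitor I control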
# KLF5 inh: suppresses KLF5 promoter-driven expression | inhibition, % at 5 µM | 0.23% of 290,000 active | DLD-1 KLF5 promoter-luciferase reporter, luminescence;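 active means inhibition above a per-plate limit of that plate's mean compound inhibition plus 3 SD, cut at about 60% in these data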;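 further: 0% = DMSO wells and 100% = LY294002 at 200 µM; higher means less KLF5 promoter-driven luciferase light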
# BaF3 parental: reduces parental Ba/F3 cell viability, JAK2V617F counter-screen | CellTiter-Glo ATP luminescence | inhibition, % at 5.6 µM | 1.1% of 220,000 active | AID 1486;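 active means inhibition above a per-campaign cutoff, the mean inhibition of all tested compounds plus 3 SD, cut at about 27% in these data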;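 further: 0% = DMSO wells and 100% = JAK Inhibitor I control wells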
# APP 5UTR inh: APP translation inhibition | 0.82% of 190,000 active | SH-SY5Y APP 5'UTR-luciferase reporter, luminescence | inhibition, % at 2 µM;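 active means inhibition above a set limit, derived from the sample mean plus 3 SD, cut at about 45% in these data; inconclusive means one replicate passes the limit while the other fails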
# IEC-6 tox confirm: IEC-6 cytotoxicity, confirmation assay | inhibition, % at 5 µM | AID 1907 | shares compounds with IEC-6 tox | 63% of 1,900 active | IEC-6 rat intestinal epithelial viability, luminescence;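 further: 0% = vehicle and 100% = reference cytotoxic drug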
# An asterisk follows results filed as active; ? = inconclusive; nt = no result shown. Unless noted, no stated cut-off is given here; in the data, active means inhibition above about 22%; inactive means the rest.
SMILES,aSyn UTR inh,IEC-6 tox,Ba/F3 V617F tox,KLF5 inh,BaF3 parental,APP 5UTR inh,IEC-6 tox confirm
CC(C)Cn1c([N+](=O)[O-])nc2c1c(=O)[nH]c(=O)n2C,-19.9,-2.8,-1.9,-6.3,-2.5,nt,nt
Cc1ccc(OCC(O)CNC2CCCC2)c(C)c1 (centres undefined),3.5,0.9,nt,-50.5,nt,nt,nt
CC(C)Sc1ccccc1C(=O)Nc1ccc2c(c1)n(C)c(=O)n2C,-7.5,4.3,nt,-33.0,nt,nt,nt
Cc1nnc(N/N=C\c2ccc(-c3ccccc3[N+](=O)[O-])o2)n1N,-75.0,57.8*,1.5,-85.4,10.6,0.2,-4.5
CC(=O)N(C)c1ccc(NC(=S)Nc2cccc3ccccc23)cc1,-168.2,7.7,3.2,-76.2,3.8,-12.8,nt
COc1ccc(S(=O)(=O)N2CCCc3ccccc32)cc1OC,10.3,4.2,-0.8,-29.3,0.6,nt,nt
COc1ccc(/C=C2\CCc3ccccc3C2=O)cc1O,14.2,27.9*,nt,2.6,nt,nt,3.2
O=C(CSc1nc2ccccc2c(=O)n1Cc1ccccc1)Nc1ccc(Br)cc1C(=O)O,7.1,34.2*,nt,8.1,nt,nt,20.5
O=C(Cc1cccc2ccccc12)Nc1ccc(Br)cc1C(=O)O,18.3,25.3*,nt,9.1,nt,nt,2.9
CSc1nnc(C)c(=O)n1COC(=O)/C=C/c1ccc2c(c1)OCO2,-7.5,-3.7,-0.4,-0.3,5.7,4.5,nt
Cc1ccc(NC(=S)NCCN(C2CCCCC2)C2CCCC2)cc1,-3.1,8.1,11.1,-13.1,11.0,-8.1,nt
Cc1cccc(/C=N/Nc2cc(N3CCOCC3)nc(N3CCOCC3)n2)c1,-19.1,23.6*,12.0,-16.2,18.9,15.1,94.1*
CCOC(=O)C1CCCN(C(=O)c2ccc3nc(-c4cccc(OC)c4)oc3c2)C1 (centres undefined),-29.7,29.5*,nt,-51.3,nt,nt,14.8
CCOc1ccccc1OCC(=O)N/N=C(\C)Cc1ccc(OC)cc1,86.5*,69.8*,72.0*,55.5,73.4*,92.5*,-17.0
Cc1cc(C(=O)COC(=O)c2ccccc2Br)c(C)n1CC1CCCO1 (centres undefined),53.6,3.2,3.7,55.7,-13.8,nt,nt
COc1ccccc1C(=O)Nc1ccnn1C1CCN(Cc2ncc[nH]2)CC1,10.1,0.9,nt,4.8,nt,nt,nt
COc1ccc(C(=O)/C=C/C(=O)N(Cc2ccccc2)C(C(=O)NC2CCCCC2)c2ccncc2)c(O)c1 (centres undefined),21.6,0.4,-0.3,-17.8,5.5,8.2,nt
Clc1ccc(CSc2nncn2-c2ccc3c(c2)OCCO3)cc1,65.8*,32.3*,6.3,2.3,1.9,nt,30.8*
Cc1cc(NC(=O)CSc2ccccc2)no1,-42.9,0.2,0.9,-16.3,5.9,-9.4,nt
Cc1ccc(-c2cnc(C3CC3)o2)cc1S(=O)(=O)Nc1ccccc1,51.1,37.8*,nt,17.1,nt,nt,46.6*
COc1ccc(-c2cc(C)no2)cc1S(=O)(=O)N(C)c1ccc(C)cc1,-9.1,28.3*,nt,22.7,nt,nt,24.6*
Cc1ccc(CNC(=O)CNC(=O)[C@@H]2Cc3ccccc3CN2C(=O)OC(C)(C)C)cc1,-10.0,-3.8,nt,1.4,nt,nt,nt
CCCCCCCCNc1ncnc2ccccc12,-16.5,26.9*,69.7*,-2.7,62.5*,19.5,13.4
NCCCNc1nc(N)c([N+](=O)[O-])c(NC2CCCCC2)n1,49.1,46.5*,nt,54.8,nt,nt,43.2*
Cc1ccc2[nH]c3c(NCc4ccccc4)ncnc3c2c1,-94.8,30.3*,nt,-13.0,nt,nt,17.4
SMILES,aSyn UTR inh,IEC-6 tox,Ba/F3 V617F tox,KLF5 inh,BaF3 parental,APP 5UTR inh,IEC-6 tox confirm
COc1ccccc1NS(=O)(=O)c1ccc(-c2cnc(C3CC3)o2)cc1,-10.1,83.8*,nt,58.4,nt,nt,55.5*
O=C(CSc1nnc(SCc2cccc3ccccc23)s1)N/N=C/C=C/c1ccccc1[N+](=O)[O-],10.0,2.4,3.5,-11.5,5.7,7.9,nt
CC(=O)Nc1ccc(NS(=O)(=O)c2cc(-c3cnc(C4CC4)o3)ccc2C)cc1,-7.0,23.4*,nt,-42.0,nt,nt,23.6*
COc1cccc(-c2nc(SC)nc3sc(C(=O)NC(C)(C)C)c(N)c23)c1,8.6,nt,nt,nt,nt,nt,nt
Cc1ccc(Nc2nc(N)nc(CCl)n2)c(C)c1,-44.7,100.2*,98.7*,-15.2,30.2*,nt,5.4
COc1ccc(/C=C/C(=O)O)cc1S(=O)(=O)NCc1ccco1,-10.5,-1.5,-5.5,-2.0,-1.1,nt,nt
Nc1sc(-c2ccccc2)cc1-c1n[nH]c(=S)n1C1CCCCC1,33.0,54.3*,89.2*,40.4,56.7*,nt,48.1*
COc1cc(NC(=O)c2ccccc2Cl)c2ncccc2c1,-42.7,16.7,nt,-37.7,nt,nt,nt
